Source: PubChem BioAssay (NCATS)
Records with an inconclusive call do not appear. Activity calls are given as the source filed them. Unless noted, calls follow the shape of the dose curve; as a rule, active = well fitted curve in the direction sought with a large enough effect; inconclusive = small, poorly fitted or top-dose-only effect, or another doubt; inactive = no such curve, though single readings can be large; an effect the other way counts as inactive or inconclusive.

What was measured:
[1] = Primary qHTS for small molecule stabilizers of the endoplasmic reticulum resident proteome: Secreted ER Calcium Modulated Protein (SERCaMP) assay (AID 1508630)
Procedure, shortened: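 GLuc-SERCaMP-expressing SH-SY5Y cells, pretreated 16 h with compound, are challenged with thapsigargin to empty ER calcium stores; after 4 h, coelenterazine is added directly to the medium and luminescence is imaged.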

[2] = A High-Content qHTS Against Drug Library for the Identification of Small Molecules that Inhibit DYT1 Early Onset Primary Dystonia-Associated Cell Pathology (AID 1645839; calls by dose curve)
Procedure, shortened: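 In this high-content image screen, delE TorsinA mislocalization in inducible Flp-In 293 cells is scored as %pathology, with cell count serving as the counterscreen. Compound exposure lasts 48 h under tetracycline induction in reduced-serum medium.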

[3] = target: Cytochrome P450 2D6 (Homo sapiens) (UniProt P10635); test: Cytochrome P450 family 2 subfamily D member 6 (CYP2D6) small molecule antagonists: luciferase biochemical (cell-free) qHTS assay (AID 1645840; active = well fitted curve in the direction sought with a large enough effect in the repeat runs; an effect the other way counts as inactive or inconclusive; also: nearly all actives have a fitted effect of over 55% in size; also: potency is read from the fitted curve at half-maximal effect)
Procedure, shortened: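 P450-Glo luminescent screen: recombinant CYP2D6 enzyme–proluciferin substrate mix preincubated with compound 10 min at room temperature, then NADPH regeneration added for 1 h at room temperature. Detection reagent added for 20 min; luciferin light read as relative luminescence units.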

[4] = Primary qHTS for inhibitors of nuclear receptor binding SET domain protein 2 (NSD2) in an isogenic RCH-ACV NSD2 p.E1099K mutant (9B) (AID 1645876); also: nearly all actives have a fitted effect of over 70% in size; also: potency is read from the fitted curve at half-maximal effect
[5] = Primary qHTS for inhibitors of nuclear receptor binding SET domain protein 2 (NSD2) in an RCH-ACV wild type WT cells (2C) (AID 1645877); also: nearly all actives have a fitted effect of over 70% in size; also: potency is read from the fitted curve at half-maximal effect
[6] = target: Papain (Carica papaya) (UniProt P00784); test: Primary qHTS assay for inhibitors of the protease papain (AID 1645873);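 also: papain turnover of Z-FR-AMC read as the AMC fluorescence gain over 10 min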; also: potency is read from the fitted curve at half-maximal effect
[7] = target: Rap guanine nucleotide exchange factor 3 (Homo sapiens) (UniProt O95398); test: Confirmatory qHTS for antagonist of cAMP-regulated guanine nucleotide exchange factor 3 (EPAC1) (AID 1645880); also: nearly all actives have a fitted effect of over 55% in size
Procedure, shortened: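 Nucleotide exchange uses 100 nM EPAC1, 250 nM RAP1B-BODIPY-GDP and 50 uM GDP, with compounds in a concentration-titration series. After 5 min at room temperature, fluorescence (480 nm ex/540 nm em) is read every 5 min for 30 min. Data are normalized to control ATA and DMSO.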

[8] = target: Rap guanine nucleotide exchange factor 3 (Homo sapiens) (UniProt O95398); test: Confirmatory qHTS for agonist of cAMP-regulated guanine nucleotide exchange factor 3 (EPAC1) (AID 1645881);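 also: EPAC1 catalysed release of BODIPY-GDP from Rap1B seen as fluorescence loss; nearly all actives have a fitted effect of over 75% in size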
[9] = target: Catechol O-methyltransferase (Homo sapiens) (UniProt P21964); test: Confirmatory Screen for Target Class Profiling of Small Molecule Inhibitors of Methyltransferases (AID 1745852; calls by dose curve); settings: MTase-Glo luminescence, SAH detection, recombinant enzyme; measured here: COMT max response; stronger effect = lower value
[10] = target: Guanidinoacetate N-methyltransferase (Homo sapiens) (UniProt Q14353); test: as above; settings: MTase-Glo luminescence, SAH detection, recombinant enzyme; at 57.3 µM (top of the series)
[11] = target: Nicotinamide N-methyltransferase (Homo sapiens) (UniProt P40261); test: as above; settings: MTase-Glo luminescence, SAH detection, recombinant enzyme; measured here: NNMT max response; stronger effect = lower value
[12] = target: Cytochrome P450 2C9 (Homo sapiens) (UniProt P11712); test: Cytochrome P450 family 2 subfamily C member 9 (CYP2C9) small molecule antagonists: luciferase biochemical (cell-free) qHTS assay (AID 1645842; active = well fitted curve in the direction sought with a large enough effect in the repeat runs; an effect the other way counts as inactive or inconclusive; also: nearly all actives have a fitted effect of over 55% in size)
Procedure, shortened: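 Luminescence, after 20 min with luciferin detection reagent, reflected CYP2C9 turnover during a 1 h NADPH-driven reaction at 37C. Enzyme-substrate mix contained 0.4% bovine serum albumin and was preincubated with compound 10 min at room temperature.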

[13] = target: Rap guanine nucleotide exchange factor 4 (Homo sapiens) (UniProt Q8WZA2); test: Confirmatory qHTS for agonist of cAMP-regulated guanine nucleotide exchange factor 4 (EPAC2) (AID 1645884);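 also: nucleotide exchange releases bodipy-GDP from Rap1 and this lowers its fluorescence; nearly all actives have a fitted effect of over 65% in size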
[14] = target: Rap guanine nucleotide exchange factor 4 (Homo sapiens) (UniProt Q8WZA2); test: Confirmatory qHTS for antagonist of cAMP-regulated guanine nucleotide exchange factor 4 (EPAC2) (AID 1645885); also: nearly all actives have a fitted effect of over 25% in size
[15] = target: Rap guanine nucleotide exchange factor 3 (Homo sapiens) (UniProt O95398); test: Counterscreen qHTS for antagonist of cAMP-regulated guanine nucleotide exchange factor 3 (EPAC1) (AID 1645888);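 also: fluorescence loss as bound BODIPY-GDP is released from Rap1B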
Procedure, shortened: (§1)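 Rap1B-BODIPY-GDP 250 nM + GDP 50 uM; cpds 7-pt, final 9.74 nM–152 uM (activator mode) or from 7.32 nM upwards (inhibitor mode); RT; FI 480/540 nm at 5 and 30 min, then ± cAMP, reread.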

[16] = target: Rap guanine nucleotide exchange factor 3 (Homo sapiens) (UniProt O95398); test: Counterscreen qHTS for agonist of cAMP-regulated guanine nucleotide exchange factor 3 (EPAC1) (AID 1645889); also: nearly all actives have a fitted effect of over 40% in size
Procedure, shortened: as §1

Catechol O-methyltransferase (Homo sapiens), sequence (P21964 whole entry, looked up): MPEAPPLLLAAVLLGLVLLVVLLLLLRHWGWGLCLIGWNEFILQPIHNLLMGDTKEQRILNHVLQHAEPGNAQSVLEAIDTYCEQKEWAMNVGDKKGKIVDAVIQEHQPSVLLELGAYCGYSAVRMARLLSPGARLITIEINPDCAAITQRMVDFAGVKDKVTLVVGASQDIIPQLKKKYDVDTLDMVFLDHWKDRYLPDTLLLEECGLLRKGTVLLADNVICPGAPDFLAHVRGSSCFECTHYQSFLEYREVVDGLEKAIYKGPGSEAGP
Cytochrome P450 2C9 (Homo sapiens), sequence (P11712 whole entry, looked up): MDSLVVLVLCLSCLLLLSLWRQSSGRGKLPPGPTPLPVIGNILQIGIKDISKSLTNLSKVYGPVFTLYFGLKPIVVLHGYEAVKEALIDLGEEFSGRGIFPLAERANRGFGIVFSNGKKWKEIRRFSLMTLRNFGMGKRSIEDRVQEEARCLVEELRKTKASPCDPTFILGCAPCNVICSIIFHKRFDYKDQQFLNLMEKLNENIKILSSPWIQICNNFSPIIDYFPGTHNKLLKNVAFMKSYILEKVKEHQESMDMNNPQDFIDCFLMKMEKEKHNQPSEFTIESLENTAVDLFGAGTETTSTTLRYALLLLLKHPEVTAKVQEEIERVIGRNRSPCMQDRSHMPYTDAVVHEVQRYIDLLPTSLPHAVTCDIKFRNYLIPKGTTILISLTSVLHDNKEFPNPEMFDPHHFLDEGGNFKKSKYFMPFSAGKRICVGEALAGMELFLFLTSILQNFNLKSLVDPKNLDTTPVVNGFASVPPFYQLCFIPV
Papain (Carica papaya), sequence (P00784 whole entry, looked up): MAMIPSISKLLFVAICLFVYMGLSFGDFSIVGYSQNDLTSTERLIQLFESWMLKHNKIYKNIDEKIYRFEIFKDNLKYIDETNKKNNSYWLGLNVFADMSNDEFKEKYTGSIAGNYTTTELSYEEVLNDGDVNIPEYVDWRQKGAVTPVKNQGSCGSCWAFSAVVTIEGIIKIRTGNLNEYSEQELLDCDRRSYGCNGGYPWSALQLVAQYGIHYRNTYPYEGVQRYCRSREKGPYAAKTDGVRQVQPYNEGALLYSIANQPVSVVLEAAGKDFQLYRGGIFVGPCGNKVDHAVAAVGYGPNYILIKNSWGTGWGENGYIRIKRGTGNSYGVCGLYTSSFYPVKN
Nicotinamide N-methyltransferase (Homo sapiens), sequence (P40261 whole entry, looked up): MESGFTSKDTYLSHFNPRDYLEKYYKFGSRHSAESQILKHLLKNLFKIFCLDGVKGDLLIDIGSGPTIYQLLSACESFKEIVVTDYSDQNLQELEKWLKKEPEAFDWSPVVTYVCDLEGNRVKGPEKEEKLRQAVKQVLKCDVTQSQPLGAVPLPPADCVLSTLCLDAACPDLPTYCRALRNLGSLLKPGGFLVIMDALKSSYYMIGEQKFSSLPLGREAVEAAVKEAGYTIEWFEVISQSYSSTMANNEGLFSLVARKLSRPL
Rap guanine nucleotide exchange factor 3 (Homo sapiens), sequence (O95398 whole entry, looked up): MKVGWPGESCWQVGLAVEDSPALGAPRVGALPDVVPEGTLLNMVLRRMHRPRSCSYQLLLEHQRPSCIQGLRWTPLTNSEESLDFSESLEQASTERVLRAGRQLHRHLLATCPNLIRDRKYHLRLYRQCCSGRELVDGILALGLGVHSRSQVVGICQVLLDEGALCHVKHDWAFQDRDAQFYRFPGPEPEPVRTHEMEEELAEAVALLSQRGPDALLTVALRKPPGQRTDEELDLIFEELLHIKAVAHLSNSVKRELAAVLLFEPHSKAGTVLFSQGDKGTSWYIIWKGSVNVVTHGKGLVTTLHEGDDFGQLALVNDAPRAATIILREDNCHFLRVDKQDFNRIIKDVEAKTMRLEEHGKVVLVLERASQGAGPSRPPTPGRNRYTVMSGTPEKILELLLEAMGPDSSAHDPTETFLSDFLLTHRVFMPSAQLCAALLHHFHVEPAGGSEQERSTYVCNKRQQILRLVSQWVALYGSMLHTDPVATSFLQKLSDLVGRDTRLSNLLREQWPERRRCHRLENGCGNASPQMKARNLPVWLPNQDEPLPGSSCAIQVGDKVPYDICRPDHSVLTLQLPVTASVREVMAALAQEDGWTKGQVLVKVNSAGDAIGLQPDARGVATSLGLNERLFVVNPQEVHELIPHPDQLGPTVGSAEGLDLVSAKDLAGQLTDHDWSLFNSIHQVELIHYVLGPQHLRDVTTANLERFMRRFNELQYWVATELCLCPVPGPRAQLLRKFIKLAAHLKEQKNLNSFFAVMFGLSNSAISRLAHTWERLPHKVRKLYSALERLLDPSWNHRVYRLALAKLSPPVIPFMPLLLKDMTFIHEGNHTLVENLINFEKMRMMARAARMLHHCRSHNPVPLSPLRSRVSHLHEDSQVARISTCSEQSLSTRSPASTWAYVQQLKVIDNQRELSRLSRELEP
Cytochrome P450 2D6 (Homo sapiens), sequence (P10635 whole entry, looked up): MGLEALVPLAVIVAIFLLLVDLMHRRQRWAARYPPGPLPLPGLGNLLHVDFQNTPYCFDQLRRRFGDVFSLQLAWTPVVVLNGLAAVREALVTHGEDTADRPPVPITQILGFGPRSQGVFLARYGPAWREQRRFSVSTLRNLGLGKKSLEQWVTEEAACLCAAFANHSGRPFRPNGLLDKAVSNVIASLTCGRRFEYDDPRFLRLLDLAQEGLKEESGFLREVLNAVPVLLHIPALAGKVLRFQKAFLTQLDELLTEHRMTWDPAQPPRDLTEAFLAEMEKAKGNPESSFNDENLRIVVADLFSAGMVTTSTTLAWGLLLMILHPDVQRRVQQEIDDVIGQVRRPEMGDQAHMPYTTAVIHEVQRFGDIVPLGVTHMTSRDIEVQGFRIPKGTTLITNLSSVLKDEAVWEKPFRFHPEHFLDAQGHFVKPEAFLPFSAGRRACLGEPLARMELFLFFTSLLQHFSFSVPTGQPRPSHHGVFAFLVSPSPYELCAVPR
Rap guanine nucleotide exchange factor 4 (Homo sapiens), sequence (Q8WZA2 whole entry, looked up): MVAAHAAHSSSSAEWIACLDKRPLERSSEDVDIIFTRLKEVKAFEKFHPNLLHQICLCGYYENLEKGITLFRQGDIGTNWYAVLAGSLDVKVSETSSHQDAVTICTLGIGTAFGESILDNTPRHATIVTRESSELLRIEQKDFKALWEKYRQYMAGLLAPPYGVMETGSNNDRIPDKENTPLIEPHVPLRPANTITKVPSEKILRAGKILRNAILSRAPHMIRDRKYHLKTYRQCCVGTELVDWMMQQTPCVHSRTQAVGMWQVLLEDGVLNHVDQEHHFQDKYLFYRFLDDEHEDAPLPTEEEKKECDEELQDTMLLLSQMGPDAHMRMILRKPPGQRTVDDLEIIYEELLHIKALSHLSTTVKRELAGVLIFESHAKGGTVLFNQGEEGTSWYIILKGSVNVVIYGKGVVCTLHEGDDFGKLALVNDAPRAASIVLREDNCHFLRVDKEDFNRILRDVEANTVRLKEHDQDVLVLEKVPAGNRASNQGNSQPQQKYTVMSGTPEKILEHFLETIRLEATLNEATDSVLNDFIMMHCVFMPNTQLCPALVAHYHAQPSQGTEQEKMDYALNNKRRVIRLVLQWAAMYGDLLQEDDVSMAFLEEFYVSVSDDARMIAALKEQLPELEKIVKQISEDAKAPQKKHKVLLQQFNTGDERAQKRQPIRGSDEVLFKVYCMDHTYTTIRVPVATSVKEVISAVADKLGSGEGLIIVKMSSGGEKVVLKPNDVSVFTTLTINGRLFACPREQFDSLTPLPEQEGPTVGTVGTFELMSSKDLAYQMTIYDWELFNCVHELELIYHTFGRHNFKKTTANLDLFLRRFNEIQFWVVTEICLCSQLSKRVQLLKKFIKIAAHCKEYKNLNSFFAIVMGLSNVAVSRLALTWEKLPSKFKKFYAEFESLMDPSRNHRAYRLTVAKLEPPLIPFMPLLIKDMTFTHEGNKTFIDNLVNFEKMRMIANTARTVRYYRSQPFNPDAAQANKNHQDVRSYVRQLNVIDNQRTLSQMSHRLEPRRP

FC(F)(F)c1ccccc1-n1ccnc1
active: Potency [3] 3.47 µM
inactive: Potency [1] | Potency [2] | Potency [4] | Potency [5]

CCOC(=O)C1=C(C)NC(C)=C(C(=O)OC)C1c1cccc([N+](=O)[O-])c1 (configuration not stated)
inactive: Potency [1] | Potency [2] | Potency [6] | outcome [7] | Potency [8]
active: Potency [3] 13.8 µM

CCCN(CCC)CCc1cccc2c1CC(=O)N2
9.88%: activity [9]
inactive: Potency [1] | Potency [2] | Potency [6] | Potency [4] | Potency [5]
1.36%: activity [11]
6.02%: activity change, negative = inhibition [10]
active: Potency [3] 2.75 µM

CC(N=C(NC#N)Nc1ccncc1)C(C)(C)C (configuration not stated)
active: Potency [3] 21.9 µM
inactive: Potency [1] | Potency [2] | Potency [6] | Potency [4] | Potency [5]

CC(C)NNC(=O)c1ccncc1
inactive: Potency [1] | Potency [2] | Potency [3] | Potency [6] | Potency [4] | Potency [5]

C#CCN(C)CCCOc1ccc(Cl)cc1Cl
inactive: Potency [1] | Potency [2] | Potency [6] | Potency [4] | Potency [5]
active: Potency [3] 1.55 µM

CC(C)(Oc1ccc(CCNC(=O)c2ccc(Cl)cc2)cc1)C(=O)O
inactive: Potency [1] | Potency [2] | Potency [3] | Potency [6] | Potency [4] | Potency [5]

CC(=O)OC(C)C[N+](C)(C)C (configuration not stated)
inactive: Potency [1] | Potency [2] | Potency [12] | Potency [6] | Potency [4] | Potency [5]

NS(=O)(=O)c1cc2c(cc1Cl)NC(C1CC3C=CC1C3)NS2(=O)=O (configuration not stated)
inactive: Potency [1] | Potency [2] | Potency [6] | Potency [4] | Potency [5]

C[C@]12CCC(=O)C=C1CC[C@@H]1[C@@H]2C(=O)C[C@@]2(C)[C@H]1CC[C@]2(O)C(=O)CO
inactive: Potency [1] | Potency [2] | Potency [3] | Potency [4] | Potency [5]

CC(=O)[C@@]1(O)CC[C@H]2[C@@H]3CCC4=CC(=O)CC[C@]4(C)[C@H]3CC[C@@]21C
inactive: Potency [1] | Potency [2] | Potency [6] | Potency [4] | Potency [5]

NC(N)=N/N=C/c1c(Cl)cccc1Cl
-0.724%: activity [9]
0.25%: activity change, negative = inhibition [10]
active: Potency [3] 9.77 µM
-52.2%: activity [11]
inactive: Potency [1] | Potency [2] | Potency [6]

CC[N+](C)(C)c1cccc(O)c1
inactive: Potency [1] | Potency [2] | Potency [3] | Potency [6] | Potency [4] | Potency [5]

Nc1nc(N)c2nc(-c3ccccc3)c(N)nc2n1
active: Potency [6] 1.12 µM | Potency [4] 7.5 µM | Potency [5] 9.44 µM
inactive: Potency [1] | Potency [2]

c1cnc(N2CCN(Cc3ccc4c(c3)OCO4)CC2)nc1
active: Potency [3] 0.871 µM
inactive: Potency [1] | Potency [2] | Potency [6] | Potency [4] | Potency [5]

C[N+](C)(C)CCOC(=O)CCC(=O)OCC[N+](C)(C)C
inactive: Potency [1] | Potency [2] | Potency [3] | Potency [6] | Potency [4] | Potency [5]

CCCNC(C)C(=O)Nc1ccccc1C (configuration not stated)
inactive: Potency [1] | Potency [2] | Potency [12] | Potency [6] | Potency [4] | Potency [5]

Cc1ccc(S(=O)(=O)NC(=O)NN2CCCCCC2)cc1
inactive: Potency [1] | Potency [2] | Potency [6] | Potency [4] | Potency [5]

CN(C)CCOC(=O)COc1ccc(Cl)cc1
inactive: Potency [1] | Potency [2] | Potency [6] | Potency [4] | Potency [5]

CCN(CC)CC(=O)Nc1c(C)cccc1C
inactive: Potency [1] | Potency [2] | Potency [6] | Potency [4] | Potency [5]

Cc1nc2c([nH]1)c(=O)n(C)c(=O)n2Cc1ccco1
inactive: Potency [1] | Potency [2] | Potency [12] | Potency [6] | Potency [5]

CCN(CC)CCNC(=O)c1cc(S(C)(=O)=O)ccc1OC
inactive: Potency [1] | Potency [2] | Potency [12] | Potency [6] | Potency [4] | Potency [5]

CN(C)C(=O)Oc1cccc([N+](C)(C)C)c1
inactive: Potency [1] | Potency [2] | Potency [3] | Potency [6] | Potency [4] | Potency [5]

Brc1c(NC2=NCCN2)ccc2nccnc12
active: Potency [3] 21.9 µM
inactive: Potency [1] | Potency [2] | Potency [6] | Potency [4] | Potency [5]

C[n+]1cc2c3c(ccc2c2ccc4cc5c(cc4c21)OCO5)OCO3
inactive: Potency [1] | Potency [6]
active: Potency [3] 6.74 µM | Potency [4] 0.58 µM | Potency [5] 0.411 µM

CCc1c(C)[nH]c2c1C(=O)C(CN1CCOCC1)CC2 (configuration not stated)
6.21%: activity [9]
-2.7%: activity change, negative = inhibition [10]
inactive: Potency [1] | Potency [2] | Potency [6]
-7.58%: activity [11]

OCCN1CCN(CC/C=C2/c3ccccc3Sc3ccc(C(F)(F)F)cc32)CC1
active: Potency [3] 6.92 µM | Potency [4] 15 µM | Potency [5] 10.6 µM
inactive: Potency [1] | Potency [6] | Potency [8] | Potency [13] | Potency [14] | outcome [15] | outcome [16]

CN=C(NC#N)NCCSCc1nc[nH]c1C
inactive: Potency [1] | Potency [2] | Potency [6] | Potency [4] | Potency [5]

CCn1nc(C(=O)O)c(=O)c2cc3c(cc21)OCO3
inactive: Potency [2] | Potency [6] | Potency [4] | Potency [5]

CNCCC(Oc1ccccc1OC)c1ccccc1 (configuration not stated)
inactive: Potency [12] | Potency [6]
active: Potency [3] 1.74 µM
